Screening data from PubChem BioAssay.
JMJD2A Tudor = blocks the human JMJD2A Tudor domain. AlphaScreen JMJD2A-Tudor / H3K4me3 peptide binding. Potency, µM (doses to about 114 µM), most hits filed as inhibitors. actives 4.4% (n = 390,000); note: nearly all actives have a fitted effect of over 50% in size
Target sequence (O75164 whole entry, looked up, the tested form may be a part): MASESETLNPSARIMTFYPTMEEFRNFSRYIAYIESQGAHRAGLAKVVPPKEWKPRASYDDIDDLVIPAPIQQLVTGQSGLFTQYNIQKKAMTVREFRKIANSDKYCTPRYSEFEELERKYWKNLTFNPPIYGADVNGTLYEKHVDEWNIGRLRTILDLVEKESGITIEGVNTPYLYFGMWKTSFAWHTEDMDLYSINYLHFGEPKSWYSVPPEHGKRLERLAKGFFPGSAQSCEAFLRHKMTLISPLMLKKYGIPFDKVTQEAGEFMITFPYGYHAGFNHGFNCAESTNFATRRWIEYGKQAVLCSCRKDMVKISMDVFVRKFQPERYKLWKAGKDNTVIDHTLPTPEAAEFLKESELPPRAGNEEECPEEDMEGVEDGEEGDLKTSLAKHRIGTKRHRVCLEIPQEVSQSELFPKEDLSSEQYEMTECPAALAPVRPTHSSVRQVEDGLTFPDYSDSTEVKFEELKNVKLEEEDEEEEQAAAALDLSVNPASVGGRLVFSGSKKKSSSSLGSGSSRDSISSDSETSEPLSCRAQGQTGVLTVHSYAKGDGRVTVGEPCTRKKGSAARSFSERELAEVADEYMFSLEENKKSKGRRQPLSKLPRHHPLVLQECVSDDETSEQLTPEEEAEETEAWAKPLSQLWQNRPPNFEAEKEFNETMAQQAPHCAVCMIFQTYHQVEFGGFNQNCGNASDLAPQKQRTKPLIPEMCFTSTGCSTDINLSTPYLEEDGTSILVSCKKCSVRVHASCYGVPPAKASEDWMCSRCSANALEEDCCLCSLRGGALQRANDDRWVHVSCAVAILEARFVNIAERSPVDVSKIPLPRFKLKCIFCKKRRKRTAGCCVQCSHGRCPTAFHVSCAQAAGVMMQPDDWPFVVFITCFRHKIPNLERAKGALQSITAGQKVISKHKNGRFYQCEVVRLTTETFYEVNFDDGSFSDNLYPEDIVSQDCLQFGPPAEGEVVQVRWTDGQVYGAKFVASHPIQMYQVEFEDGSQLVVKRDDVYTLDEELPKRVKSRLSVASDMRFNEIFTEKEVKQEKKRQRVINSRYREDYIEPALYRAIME
Sfp PPTase inh = inhibitors of Bacillus subtilis Sfp phosphopantetheinyl transferase; Q9F4F7; Biochemical Sfp PPTase activity, qHTS; Potency, µM, most hits filed as inhibitors; actives 3.5% (n = 310,000); AID 1490;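 note: the enzyme is Sfp with the accession as filed and its product quenches rhodamine fluorescence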
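Reaction rates are the 30-min fluorescence difference (ex 525, em 598 nm) in wells containing 15 nM Sfp, 5 uM rhodamine-CoA and 12.5 uM BHQ-2-YbbR at pH 7.6 with 10 mM MgCl2.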
G9a inh = blocks human histone lysine methyltransferase G9a. Q96KQ7. G9a H3K9 monomethylation, AlphaScreen, 2 h. Potency, µM (doses to about 102 µM), actives largely listed as inhibitors. actives 8.8% (n = 350,000). AID 504332; note: nearly all actives have a fitted effect of over 75% in size
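Enzyme 20 nM + cpd, 15 min RT; add b-H3K9 pep 500 nM / SAM 20 uM; 2 h RT; anti-H3K9me1 Ab 0.5 ug/mL + SA donor / anti-rabbit acceptor beads 20 ug/mL each, 10 min; AlphaScreen read.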
L3MBTL1 block = inhibitors of human L3MBTL1; actives 0.66% (n = 230,000); Q9Y468; Potency, µM (top dose mostly 57.1 µM), most hits filed as inhibitors; AlphaScreen L3MBTL1–H3K9me1 peptide binding; note: nearly all actives have a fitted effect of over 60% in size
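First, the protein-peptide complex forms for 30 min at room temperature (L3MBTL1 50 nM, biotinylated H3K9me1 peptide 75 nM). Next, compounds are pin-transferred and incubated 30 min. Finally, AlphaScreen beads are added and read after 30 min.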
BAZ2B inh = inhibitors of human BAZ2B bromodomain; AlphaScreen BAZ2B-H3K14Ac peptide displacement; Potency, µM (doses to about 114 µM), most hits filed as inhibitors; actives 4.4% (n = 360,000); AID 504333; note: nearly all actives have a fitted effect of over 60% in size
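BAZ2B 50 nM plus b-H3(5-23)K14Ac 50 nM, PBS pH 7.4/0.01% Tween-20, 30 min RT; compound added (max 110 uM), 30 min RT; streptavidin donor/Ni-chelate acceptor beads 10 ug/mL final, 20 min dark; AlphaScreen read.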
HP1b chromo inh = blocks HP1-beta chromodomain binding to methylated histone tails; actives 0.56% (n = 390,000); Potency, µM (titrated, usually from 114 µM), hits mostly inhibitors; AlphaScreen HP1-beta / biotin-H3K9me3 peptide binding; P83916; AID 540317; note: nearly all actives have a fitted effect of over 70% in size
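HP1-beta protein (50 nM final) preincubated 30 min at room temperature with biotinylated H3(1-18)K9me3 peptide (50 nM) in PBS pH 7.4, 0.01% Tween-20, then compound added for 30 min. AlphaScreen streptavidin donor/nickel chelate acceptor beads (10 ug/mL final), 30 min dark, luminescence read.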
Hits are given with their value; – = inactive; ? = inconclusive; · = no result shown; ! = not confirmed by another sample; [ ] = another dose, or the depositor's remark. Sampled rows, rich in hits. Any-hit rate of the full collection: about 12%. Calls come from the whole dose curve; as a rule, active = well fitted curve in the direction sought with a large enough effect; inconclusive = small, poorly fitted or top-dose-only effect, or another doubt; inactive = no such curve, though single readings can be large; an effect the other way counts as inactive or inconclusive.

SMILES | JMJD2A Tudor | Sfp PPTase inh | G9a inh | L3MBTL1 block | BAZ2B inh | HP1b chromo inh
O=C(NC1=C(Nc2ccc(Cl)cc2)C(=O)c2ccccc2C1=O)c1ccccc1 | – | 56µM | 7.9µM | – | ? | ?
CCc1ccccc1NC(=O)Nc1cccs1 | – | 50.1µM | 50.1µM | · | – | –
Cc1ccc(C(=O)COc2cc(C)nc3nncn23)cc1 | – | – | – | – | – | –
O=C(NC(=S)NCCCN1CCOCC1)c1ccc(Br)cc1 | – | – | – | – | – | –
O=C(O)COCc1nc2ccccc2[nH]1 | – | – | 79µM | – | – | –
COc1cc(/C=C2/C(=N)N3C=CSC3=NC2=O)ccc1OCCCOc1cc(C)ccc1C | – | – | – | – | – | –
COc1ccc(CC(=O)N/N=C/c2cccn2-c2ccc([N+](=O)[O-])cc2)cc1OC | 45µM | 56µM | ? | ? | 40µM | ?
CCOC(=O)c1c(NC(=S)Nc2ccc(Cl)cc2)sc(C)c1C | – | – | ? | · | – | –
CCN(CC)c1ccc(NC(=O)c2sc3ccccc3c2Cl)cc1 | 11µM | · | 5µM | · | 11µM | ?
O=C(NCCC(=O)N1CCNC1=O)OCc1ccccc1 | – | 50µM | –[12.7 µM] | · | – | –
COc1ccc(/C(O)=C2/C(=O)C(=O)N(CC3CCCO3)C2c2ccc(O)c(OC)c2)cc1 (stereo not given) | – | – | 50µM | – | – | –
COc1cccc(CNC(=O)Cn2c(=O)nc(-c3ccccc3F)c3cc(Cl)ccc32)c1 | – | · | –[12.7 µM] | · | – | –
COc1ccc(Cl)cc1Nc1ccc2cc(S(=O)(=O)N3CCCCC3)ccc2n1 | – | · | 5µM | · | – | –
O=C1OC(c2ccc(Cl)cc2)=C/C1=C/c1cccnc1 | – | – | 56.2µM | · | – | –
COc1cc(/C=N/Nc2cccc(C)c2)cc(Br)c1O | 50µM | – | 8.9µM | – | 45µM | ?
O=C(COC(=O)Cn1[nH]c(=O)c2ccccc2c1=O)NNC(=O)c1ccccc1 | – | · | –[12.7 µM] | – | – | –
O=C(Nc1nc(-c2ccccc2)ns1)c1ccncc1 | –[11.4 µM] | – | · | · | – | –
Cc1ccc(Nc2c(-c3ccccn3)nc3ccc(C)cn23)cc1 | 45µM | – | ? | · | · | –
Cc1ccc(S(=O)(=O)c2ccc(C)cc2)cc1 | – | – | – | · | – | –
O=C(COc1ccccc1F)N1CCN(S(=O)(=O)/C=C/c2ccccc2)CC1 | – | ? | 44.7µM | – | – | –
Cc1cc2c(s1)c1cnn(Cc3cccc(F)c3)c(=O)c1n2C | – | · | · | · | · | ·
Nc1cc(=O)[nH]c(=O)n1Cc1ccccc1 | – | – | – | – | – | –
O=C(O)c1cc2cc(Cl)cc(Cl)c2oc1=O | –[11.4 µM] | – | 56µM | – | ? | –
COc1ccc(Nc2nc(-c3sc(C)nc3C)cs2)cc1 | ? | – | · | – | 50µM | ?
COc1ccc(N2CSC3=C(C#N)C(c4ccc(OC)c(OC)c4)CC(=O)N3C2)c(OC)c1 (stereo not given) | 20µM | 3.2µM | 2.5µM | · | ? | ?
SMILES | JMJD2A Tudor | Sfp PPTase inh | G9a inh | L3MBTL1 block | BAZ2B inh | HP1b chromo inh
CCN(CC)CCN1C(=O)C(=O)/C(=C(/O)c2ccc(S(=O)(=O)N3CCOCC3)cc2)C1c1ccc(C)cc1 (stereo not given) | – | – | ? | · | – | –
CCCCCCCCNC(=S)NCCN1CCCCC1 | 79µM | – | 45µM | – | ? | ?
CCCCOc1ccc(C2C(=O)N(C3CCCCC3)CC(=O)N2CCCC)cc1 (stereo not given) | – | · | – | · | – | –
COc1ccc(-n2c(=O)c3c4c(sc3n(CC(N)=O)c2=O)CCCCC4)cc1 | – | – | – | · | – | –
Cc1cc2nc3c(=O)[nH]c(=O)nc-3n(CC(O)C(O)C(O)CO)c2cc1C (stereo not given) | · | – | 6.31µM | · | · | ·
COc1ccc(N/N=C(/C)c2cnnc(-c3ccccc3)n2)cc1 | 79.4µM | – | 1.41µM | – | – | –
Cc1ccc2c(c1)N(C(=O)c1ccco1)C(C)(C)c1ssc(=S)c1-2 | 14µM | – | 11µM | · | 10µM | ?
COC(=O)c1ccc(/C=N\N2CCN(Cc3ccc(C)cc3)CC2)cc1 | – | – | –[2.33 µM] | – | – | –
O=C(NNC(=O)c1ccccc1-n1cccc1)c1ccc(Cl)nc1 | – | · | –[12.7 µM] | – | – | –
O=C(Cc1ccccc1)Nc1sc2c(c1C(=O)Nc1ccc(Cl)cc1)CCOC2 | – | · | · | · | · | ·
COc1ccccc1N1CCN(C(=O)CSc2nc3ccccc3[nH]2)CC1 | – | – | 7.9µM | · | – | –
Cc1cc(=O)[nH]c(NN=C2CCC(C(C)(C)C)CC2)n1 (stereo not given) | – | 50.1µM | 31.6µM | – | – | –
CCN(CC)CCNS(=O)(=O)c1ccc(OC)c(Br)c1 | 56.2µM | – | 3.98µM | · | – | –
COC(=O)c1ccc2c(=O)n(CC3CCCO3)c(SCC(=O)NCCc3ccc(S(N)(=O)=O)cc3)nc2c1 (stereo not given) | – | – | – | · | – | –
COc1ccccc1/C=C/C(=O)N1CCN(S(=O)(=O)c2cccs2)CC1 | – | · | · | – | · | –
Cc1ccc(CCNC(=O)C2=CCN(S(=O)(=O)c3ccccc3)CC2)cc1 | – | – | – | · | – | –
CCCn1c(C(=O)OC)cc2c1ccn2-c1ccc(F)cc1 | ? | ? | 71µM | – | ? | –
Cc1cc(C)c(C#N)c(OCC(=O)c2ccc(Br)cc2)n1 | – | – | · | – | – | –
COC(=O)c1cc(=O)nc2sc(-c3ccc(F)cc3)nn12 | – | 22.4µM | 3.98µM | – | – | ?
COc1cc(C2c3c(oc4ccccc4c3=O)C(=O)N2c2ccccn2)cc(OC)c1OC (stereo not given) | – | · | – | · | – | –
Cc1cccc(NC(=O)C2CCCN2S(=O)(=O)c2ccc(Cl)cc2)n1 (stereo not given) | – | – | – | · | – | –
O=C(CSc1nnc2n1CCCN2)c1ccc([N+](=O)[O-])cc1 | ? | – | 39.8µM | – | – | –
Nc1nnc(SC2CC(=O)N(c3ccccc3)C2=O)s1 (stereo not given) | 44.7µM | 79.4µM | 8.91µM | · | – | ?
O=C(Cc1cccs1)Nc1ccc(S(=O)(=O)N2CCCCC2)cc1 | ? | – | 8.91µM | 22.4µM | – | –
Cc1cc(C)c(S(=O)(=O)n2cnc3ccccc32)c(C)c1 | – | – | 89.1µM | · | – | –
